{"source": "PubChem BioAssay (NCATS)", "note": "Inconclusive results are not listed. A call without a number means that no potency is given here. Unmarked numbers belong to inactive results. Calls of active or inactive are those of the source. The call rests on the fitted dose curve; in most records, active means well fitted cell-killing curve with a large enough effect; inconclusive means small, poorly fitted or top-dose-only effect; inactive means flat fitted curve, though single readings scatter.", "data": [{"assay": "qHTS of pediatric cancer cell lines to identify multiple opportunities for drug repurposing: Primary screen for control Hh wild type fibroblast cells (AID 1347106);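 further: a drop in luminescence marks cytotoxicity and a rise apparent proliferation; nearly all actives have a fitted effect of over 55% in size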", "settings": "Hh wild-type fibroblast viability, CellTiter-Glo luminescence, 48 h; series mostly up to 46 µM; activity change, negative = cytotoxic: at the top concentration", "source_text": "Drug repurposing or repositioning has been offered as a strategy for drug development in oncology programs. This approach has special potential for childhood cancers and other rare or orphan diseases, where the expected return on new drug development has been a disincentive to pharmaceuticals.\nIn this project we exploit the poly-pharmacology of drugs to discover new indications via phenotypic screening of a panel of 19 well-characterized cell lines derived from solid tumors seen in children and adolescents. The goal is to identify approved drugs with previously unrecognized anticancer properties that has the potential to reveal new mechanisms and biological processes involved in carcinogenesis or drug resistance. We employed a titration-based paradigm (quantitative high-throughput screening or qHTS), where all compounds were tested at multiple concentrations for their effect on cell viability. Concentration-response curves (CRCs) were derived directly from the primary screen, and both potency and efficacy values were used to identify compounds with robust bioactivity profiles. We screened the NIH Chemical Genomics Center (NCGC) Pharmaceutical Collection (NPC) and Mechanism Interrogation Plate (MIPE) small molecule collections of approved and investigational compounds against these cell lines; and measured metabolically active cells after 48 hours of compound treatment as a proxy for cell viability.\nAssay Submitter: Nathalia J. Martinez, National Center for Advancing Translational Sciences, National Institutes of Health, Rockville, MD, USA; email: natalia.martinez@nih.gov\n[1] Shen, M et al. Quantitative high-throughput phenotypic screening of pediatric cancer cell lines identifies multiple opportunities for drug repurposing. Oncotarget 2017 Dec 19;9(4):4758-4772. PMID 29435139.\nThe cells were obtained from University of North Carolina (UNC), Pediatric Preclinical Testing Program (PPT), and Coriell Institute (CI).\nqHTS cell viability assay:\nCells were assayed in growth media at a density of 500-1,000 cells/well. Five microliters of cells were dispensed into 1,536-well, white, solid-bottom, TC-treated plates (Greiner Bio One) using a multidrop dispenser and incubated at 37 degrees C, 5% CO2, under a humidified atmosphere for 5 hours. Twenty-three nanoliters of compounds and controls (neutral control DMSO or positive control bortezomib at final concentration of 2.3 µM) were subsequently transferred by Kalypsys pintool. For primary screens, the MIPE collection was tested at 11-point dilutions (final concentrations range from 0.78 nM to 46 µM) and the NPC collection at 8-point dilutions (final concentrations range from 0.59 nM to 46 µM). Compounds tested in follow-up screens were assayed at 11-point dilutions. Cells were incubated for 48 hours, followed by addition of 3 µL of CellTiter-Glo (Promega). After a 15 min incubation at room temperature, samples were analyzed for luminescence intensity using a ViewLux High-throughput CCD imager equipped with clear filters.", "units": {"activity change, negative = cytotoxic": "%"}, "values": [{"smiles": "C#CCN[C@@H]1CCc2ccccc21", "Potency": "inactive"}, {"smiles": "Cc1onc(-c2ccccc2Cl)c1C(=O)N[C@@H]1C(=O)N2[C@@H]1SC(C)(C)[C@@H]2C(=O)O", "Potency": "inactive"}, {"smiles": "CCCCCCNC(=O)n1cc(F)c(=O)[nH]c1=O", "Potency": "inactive"}, {"smiles": "CCc1cc(C(N)=S)ccn1", "Potency": "inactive"}, {"smiles": "O=NN(CCCl)C(=O)NC1CCCCC1", "Potency": "inactive"}, {"smiles": "CC(C)(Sc1cc(C(C)(C)C)c(O)c(C(C)(C)C)c1)Sc1cc(C(C)(C)C)c(O)c(C(C)(C)C)c1", "Potency": "inactive"}, {"smiles": "Nc1ccc(S(=O)(=O)Nc2ccccn2)cc1", "Potency": "inactive"}, {"smiles": "NC(=O)c1ccc2[nH]ccc2c1", "activity change, negative = cytotoxic": 17.6}, {"smiles": "CCN1CCCC1CNC(=O)c1cc(S(N)(=O)=O)ccc1OC", "note": "(stereo not given)", "activity change, negative = cytotoxic": 2.92}, {"smiles": "COc1ccc(-c2ccc3cc(C(=O)O)ccc3c2)cc1C12CC3CC(CC(C3)C1)C2", "Potency": "inactive"}, {"smiles": "NC1(c2ccc(-c3nc4ccn5c(=O)[nH]nc5c4cc3-c3ccccc3)cc2)CCC1", "activity change, negative = cytotoxic": -3.93}, {"smiles": "O=C(N[C@H](CO)[C@H](O)c1ccc([N+](=O)[O-])cc1)C(Cl)Cl", "Potency": "inactive"}, {"smiles": "CC[C@H](C)C(=O)O[C@H]1C[C@@H](C)C=C2C=C[C@H](C)[C@H](CC[C@@H]3C[C@@H](O)CC(=O)O3)[C@H]21", "activity change, negative = cytotoxic": -12}, {"smiles": "CN(C)CCc1c[nH]c2ccc(CS(=O)(=O)N3CCCC3)cc12", "Potency": "inactive"}, {"smiles": "CC1(C)[C@H](C(=O)O)N2C(=O)C[C@H]2S1(=O)=O", "Potency": "inactive"}, {"smiles": "CNS(=O)(=O)Cc1ccc2[nH]cc(CCN(C)C)c2c1", "Potency": "inactive"}, {"smiles": "Cc1cc(NS(=O)(=O)c2ccc(N)cc2)no1", "activity change, negative = cytotoxic": 2.43}, {"smiles": "C1CCC(C(CC2CCCCN2)C2CCCCC2)CC1", "note": "(stereo not given)", "activity change, negative = cytotoxic": -0.985}, {"smiles": "CC(=O)[C@H]1CC[C@H]2[C@@H]3CC=C4C[C@@H](O)CC[C@]4(C)[C@H]3CC[C@]12C", "Potency": "inactive"}, {"smiles": "O=C(O)C1CCCN(CCC=C(c2ccccc2)c2ccccc2)C1", "note": "(stereo not given)", "activity change, negative = cytotoxic": 2.69}, {"smiles": "CCn1cc(C(=O)O)c(=O)c2cc(F)c(N3CCNCC3)nc21", "Potency": "inactive"}, {"smiles": "CCCN[C@H]1CCc2nc(N)sc2C1", "Potency": "inactive"}, {"smiles": "Cc1ccnc2c1NC(=O)c1cccnc1N2C1CC1", "Potency": "inactive"}, {"smiles": "NC(N)=NC(N)=NCCc1ccccc1", "Potency": "inactive"}, {"smiles": "NC(=O)c1cccc(N)c1", "activity change, negative = cytotoxic": -3.31}, {"smiles": "CCN(CC)CCn1c(=O)c(Cc2ccc(OC)cc2)nc2ccccc21", "activity change, negative = cytotoxic": 4.85}, {"smiles": "O=C(NCC1CN(c2ccc(N3CCOCC3=O)cc2)C(=O)O1)c1ccc(Cl)s1", "note": "(stereo not given)", "Potency": "inactive"}, {"smiles": "NNC(=O)c1ccncc1", "Potency": "inactive"}, {"smiles": "CCCCS(=N)(=O)CCC(N)C(=O)O", "note": "(stereo not given)", "activity change, negative = cytotoxic": -2.92}, {"smiles": "CN(C)CCc1c[nH]c2ccc(C[C@H]3COC(=O)N3)cc12", "Potency": "inactive"}, {"smiles": "CCc1c2c(nc3ccc(OC(=O)N4CCC(N5CCCCC5)CC4)cc13)-c1cc3c(c(=O)n1C2)COC(=O)[C@]3(O)CC", "Potency": "inactive"}, {"smiles": "CCC(=O)O[C@]1(C(=O)CCl)[C@@H](C)C[C@H]2[C@@H]3CCC4=CC(=O)C=C[C@]4(C)[C@@]3(F)[C@@H](O)C[C@@]21C", "Potency": "inactive"}, {"smiles": "CNC1CCCN(c2c(F)cc3c(=O)c(C(=O)O)cn(C4CC4)c3c2OC)C1", "note": "(stereo not given)", "Potency": "inactive"}, {"smiles": "CCCOc1ccc(C(=O)OCCN(CC)CC)cc1N", "Potency": "inactive"}, {"smiles": "O=C(O)CCn1c2c(c3ccccc31)C[C@H](NS(=O)(=O)c1ccc(F)cc1)CC2", "Potency": "inactive"}, {"smiles": "CCN[C@H]1C[C@H](C)S(=O)(=O)c2sc(S(N)(=O)=O)cc21", "Potency": "inactive"}, {"smiles": "COc1cc([C@@H]2c3cc4c(cc3[C@H](O)[C@H]3COC(=O)[C@H]23)OCO4)cc(OC)c1OC", "activity change, negative = cytotoxic": -10.5}, {"smiles": "COc1ccc2c(c1)c(CC(=O)OCC(=O)O)c(C)n2C(=O)c1ccc(Cl)cc1", "Potency": "inactive"}, {"smiles": "CCOC(=O)c1ccc(OC(=O)CCCCCN=C(N)N)cc1", "Potency": "inactive"}, {"smiles": "CCC(=O)O[C@]1(C(=O)SCF)[C@H](C)C[C@H]2[C@@H]3C[C@H](F)C4=CC(=O)C=C[C@]4(C)[C@@]3(F)[C@@H](O)C[C@@]21C", "Potency": "inactive"}]}]}
